Values joined by “and” are separate entries in the source; they are usually repeats but may differ in a detail not shown here. Equal values may be shown once. Inconclusive results are not listed. Some compounds were tested as several samples or in several runs, with calls that do not always agree. Active and inactive are the calls of the source. The call rests on the fitted dose curve; in most records, active means well fitted inhibition curve with a large enough effect in the repeat runs; inconclusive means weak or mixed curves; inactive means flat fitted curve, though single readings scatter.
On the % scale 0 is the no-effect control and ±100 the full control effect.

Luciferin 4-monooxygenase (Photinus pyralis), sequence (P08659 whole entry, looked up): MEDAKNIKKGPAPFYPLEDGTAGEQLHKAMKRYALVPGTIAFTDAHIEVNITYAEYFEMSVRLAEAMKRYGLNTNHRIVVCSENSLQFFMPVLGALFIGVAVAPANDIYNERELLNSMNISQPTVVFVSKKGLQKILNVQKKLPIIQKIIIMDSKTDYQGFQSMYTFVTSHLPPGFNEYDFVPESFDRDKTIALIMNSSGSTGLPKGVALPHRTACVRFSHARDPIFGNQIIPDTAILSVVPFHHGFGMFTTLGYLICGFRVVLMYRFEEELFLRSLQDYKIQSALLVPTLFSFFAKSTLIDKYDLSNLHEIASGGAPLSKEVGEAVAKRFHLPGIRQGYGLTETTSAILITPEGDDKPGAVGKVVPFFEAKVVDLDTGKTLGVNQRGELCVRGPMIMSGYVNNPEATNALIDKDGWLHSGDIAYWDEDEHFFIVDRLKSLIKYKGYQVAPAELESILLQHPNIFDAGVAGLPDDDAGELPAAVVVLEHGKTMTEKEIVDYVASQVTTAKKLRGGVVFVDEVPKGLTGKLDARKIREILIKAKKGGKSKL

This assay has as its target Luciferin 4-monooxygenase (Photinus pyralis) (UniProt P08659). Nature of the assay: qHTS assay to identify small molecule inhibitors of firefly luciferase (AID 1224835). Further: nearly all actives have a fitted effect of over 25% in size. To be noted: purified P. pyralis luciferase, luminescence inhibition; series mostly up to 115 µM; activity change, negative = inhibition: at the top concentration. The text has this:
U.S. Tox21 Program National Center for Advancing Translational Sciences [NCATS] NIH Chemical Genomics Center [NCGC] U.S. Environmental Protection Agency [EPA] National Institutes of Environmental Health Sciences [NIEHS] National Toxicology Program [NTP] U.S. Food and Drug Administration [FDA] Tox21 Assay Overview: Firefly (Photinus pyralis) luciferase is one of the most commonly used transcriptional reporters. Firefly luciferase reporter-gene assays are generally considered one of the most sensitive assay types (Wood, 1995; Wood, 1998). However, it was initially observed, in 1991, by Thompson et al., that compounds that resemble the substrates of firefly luciferase (FLuc) can act as competitive inhibitors of the enzyme, and that these compounds, upon interaction with luciferase in the cell, can actually stabilize the protein and increase its half-life. Previous profiling work by other groups to determine the prevalence of compounds that affect FLuc enzymatic activity (PubChem AID 411) identified that ~3% of the MLSMR library (then at ~72K) inhibited FLuc. […] Thus the Tox21 10K library is profiled for activity against FLuc using a biochemical assay of purified FLuc and KM concentrations of FLuc substrates (D-luciferin and ATP).
These assay plates were then treated with 23nL of compound or DMSO using a Kalypsys pin tool, which allows for delivery of a 6-point interplate titration of each compound to the assay plate (quantitative HTS.) 1 uL of firefly luciferase mix (containing 50 mM Tris acetate, pH 7.6, 0.04 uM P. pyralis luciferase, 0.01% Tween, 0.05% BSA and dH2O) was then delivered by FRD to each well. Luciferase activity was then measured using a ViewLux CCD imager.
(Quantitative high-throughput screening tests each substance at several concentrations.)
Turning to `CCOc1ccc2c(c1)C(C)=CC(C)(C)N2`, the Potency is 56.1 µM (active) and 63.3 µM (active).
With `CC(C)CCOCc1ccccc1`, the “activity change, negative = inhibition” value is -1.34% (inactive).
Turning to `O=C(OCc1ccccc1)c1ccc(O)cc1`, the Potency is 31.7 µM (active) and 15.5 µM (active).
For `CC(=O)CC(=O)Nc1ccc2[nH]c(=O)[nH]c2c1`, the “activity change, negative = inhibition” value is 3.34% (inactive).
Regarding `NNCCc1ccccc1`, the Potency was 25.3 µM (active) and inactive.
Take `BrC1CCC(Br)C(Br)CCC(Br)C(Br)CCC1Br` (stereo not given): the Potency entry is “inactive”.
Still for that read-out and setting: the entry for `Cc1cccc(O)c1C` is “inactive”.
The same measure, in the same setting: the figure for `O=C(O[C@@H]1Cc2c(O)cc(O)cc2O[C@@H]1c1cc(O)c(O)c(O)c1)c1cc(O)c(O)c(O)c1` is 25.3 µM (active) and 38.5 µM (active).
Same read-out and setting: the figure for `CCN(CC)C(=S)SSC(=S)N(CC)CC` is 8.94 µM (active) and 6.48 µM (active) and 8.71 µM (active); for `Nc1cc(Cl)c(-c2cc(Cl)c(N)cc2Cl)cc1Cl` it is “inactive”; for `CC(C)CCOC(=O)c1ccc(N(C)C)cc1` it is 3.47 µM (active).
Regarding `Clc1ccc2c(c1)C(N1CCNCC1)=Nc1ccccc1O2`, the Potency entry is “inactive”.
As to `COC(=O)[C@H]1[C@H]2C[C@@H]3c4[nH]c5cc(OC)ccc5c4CCN3C[C@H]2C[C@@H](OC(=O)c2cc(OC)c(OC)c(OC)c2)[C@@H]1OC`, the Potency entry is “inactive”.
Take `O=C(O)c1cc(Cl)cc(Cl)c1`: the “activity change, negative = inhibition” value was 6.23% (inactive).
`O=C(Oc1ccccc1)c1ccccc1O`: the Potency is 31.9 µM (active) and 22.4 µM (active).
The same measure, in the same setting: the figure for `c1ccc2cc3c(ccc4ccccc43)cc2c1` is 5.66 µM (active) and 8.94 µM (active).
As to `O=C1NCC2(CCN(CCc3ccccc3)CC2)O1`, the “activity change, negative = inhibition” value was -5.72% [at 52.9 µM] (inactive).
On to `O=C(O)Cn1cnnn1`, for which the “activity change, negative = inhibition” value is -0.305% [at 52.9 µM] (inactive).
With `Cc1scc2c1N(C(=O)CN1CCN(C)CC1)c1ccccc1NC2=O`, the “activity change, negative = inhibition” value is 9.72% [at 52.9 µM] (inactive).
Regarding `CCCCCCC(O)CCCCCCCCCCC(=O)O` (stereo not given), the Potency entry was “inactive”.
Regarding `CC(C(O)c1ccc(O)cc1)N1CCC(Cc2ccccc2)CC1` (stereo not given), the “activity change, negative = inhibition” value is 1.19% [at 52.9 µM] (inactive).
On to `COc1cc(C(=S)N2CCOCC2)ccc1O`, for which the “activity change, negative = inhibition” value was -11% [at 52.9 µM] (inactive).
Regarding `O=C1OC2(c3ccc(O)cc3Oc3cc(O)ccc32)c2ccccc21`, the Potency result was “inactive”.
Consider `Nc1nc2ccccc2[nH]1`, for which the Potency result is “inactive”.
On the same count and under the same terms, the entry for `CC(=O)Nc1ccc(C(=O)CCl)cc1` is “inactive”; for `CC1=CC(=O)c2ccccc2C1=O` it is “inactive”.
For the molecule `CC(COc1ccccc1)N(CCCl)Cc1ccccc1` (stereo not given), the Potency entry was “inactive”.
As to `Cc1ccnc2c1NC(=O)c1cccnc1N2C1CC1`, the Potency entry is “inactive”.
Still for that read-out and setting: the figure for `c1cc(C(c2ccc(OCC3CO3)cc2)C(c2ccc(OCC3CO3)cc2)c2ccc(OCC3CO3)cc2)ccc1OCC1CO1` (stereo not given) is 16.5 µM (active).
The same measure, in the same setting: the entry for `O=C(O)c1cn(-c2ccc(F)cc2)c2cc(N3CCNCC3)c(F)cc2c1=O` is “inactive”.
`C1COC(NC(C2CC2)C2CC2)=N1`: the “activity change, negative = inhibition” value is 1.53% [at 52.9 µM] (inactive).
On the same count and under the same terms, the figure for `NC(Cc1ccc(Cl)cc1)C(=O)O` (stereo not given) is 3.14% [at 0.435 µM] (inactive).
Same read-out and setting: the figure for `COc1nc(C)nc(Cl)c1NC1=NCCN1` is 1.79% [at 52.9 µM] (inactive); for `Cc1occc(=O)c1OC(=O)C(C)C` it is -0.264% (inactive).
Same read-out and setting: the figure for `COc1ccc(Cc2cnc(N)nc2N)cc1OC` is 6.9% [at 52.9 µM] (inactive).
`Cc1c(O)cccc1C(=O)N[C@@H](CSc1ccccc1)[C@H](O)CN1C[C@H]2CCCC[C@H]2C[C@H]1C(=O)NC(C)(C)C`: the Potency entry is “inactive”.
The same measure, in the same setting: the entry for `CC(=O)N[C@@H](CS)C(=O)O` is “inactive”; for `O=C(Cl)c1cccc(C(=O)Cl)c1` it is “inactive”.
On the same count and under the same terms, the entry for `CCCCCCCCCCCC[N+](C)(C)C` is “inactive”; for `Cc1cccc2n[nH]nc12` it is “inactive”.

Source of the values: PubChem BioAssay (Tox21).
